{
  "source": "PubChem BioAssay AID590",
  "about": "(National Center for Advancing Translational Sciences (NCATS), 2007)",
  "note": "Screen size: about 59,000 compounds; about 6,500 (11%) were called active. About 15% were inconclusive and are not listed. The sample holds actives, similar compounds and a random draw of the others, so the mix is not that of the screen. Rule as the data show it: active = max dye-equivalent concentration above about 10 nM; inconclusive = mostly about 1.1 nM to 9.6 nM; inactive = weaker than that.",
  "data": [
    {"experiment": "qHTS Assay for Spectroscopic Profiling in A350 Spectral Region", "settings": "Compound autofluorescence, 340/450 nm, Alexa 350 dye-equivalents; active compounds read high", "text": "NIH Molecular Libraries Screening Centers Network [MLSCN]\nNIH Chemical Genomics Center [NCGC]\nOccasionally, the artifactual effect may originate from the compounds own spectral or other biophysical properties which generally tend to track its assay concentration. Pre-screening/profiling the library with respect to the compounds spectral properties should help one exclude false positives early on. While the most informative fluorescent profiling data set is obtained by performing a full excitation and emission scan of each well by using a monochromator-based plate reader, such an approach is practical only on a very limited scale as scanning each well requires long time. An alternative approach, applied here, is to perform plate reader scans using selected excitation and emission wavelength pairs to generate a multidimensional relational database that correlates compound concentration and the respective relative fluorescence intensity at a given wavelength set. A standard curve of Alexa 350 (A 350) present on each plate as six-point concentration series, was used to compute a normalized fluorescence response, termed dye-equivalent concentration, for each compound at each concentration.\nNCGC Assay Protocol Summary:\n100 mM Tris buffer, pH 8.0\nThe wells in columns 1 through 4 of a Kalypsys polypropylene 1536-well compound plate were filled with standard solutions of fluorophore corresponding to the spectral region of interest. Solutions of A 350 were placed in the following wells: I1, J1: 3 mM, I2, J2: 300 uM, I3, J3: 30 uM, I4, J4: zero (DMSO), K1, L1: 3 uM, K2, L2: […], K3, L3: 300 nM, K4, L4: zero (DMSO).\nSix uL of buffer were dispensed to 1536-well Greiner black plates. Compounds and dye standards (23 nL) were transferred via Kalypsys PinTool. The plates were incubated for 15 min at room temperature, and then read on ViewLux (Perkin-Elmer) High-throughput CCD imager using 340 nm and 450 nm excitation and emission filter set.\nKeywords: NIH Roadmap, MLSCN, MLI, MLSMR, qHTS, NCGC, A350, A-350, Fluorescent Profiling.", "values": [
      {"smiles": "CCOC(=O)N1CCC(NC(=O)Cc2cn(C)c3ccccc23)CC1", "max dye-equivalent concentration": "inactive"},
      {"smiles": "CCOC(=O)Cc1csc(NC(=O)C(C)(C)C)n1", "max dye-equivalent concentration": "inactive"},
      {"smiles": "COC(=O)c1nc(NC(=O)c2ccc(Cl)cc2)n[nH]1", "max dye-equivalent concentration": "inactive"},
      {"smiles": "O=C(Cn1nnc(-c2ccc3c(c2)OCO3)n1)NCc1ccco1", "max dye-equivalent concentration": "inactive"},
      {"smiles": "O=C(Nc1ccccc1)c1cccnc1Nc1ccccc1", "max dye-equivalent concentration": "inactive"},
      {"smiles": "Cc1ccc(C)c(S(=O)(=O)N2CC(=O)Nc3ccccc32)c1", "max dye-equivalent concentration": "inactive"},
      {"smiles": "COc1ccc(CCNS(=O)(=O)c2ccc(F)cc2)cc1OC", "max dye-equivalent concentration": "inactive"},
      {"smiles": "COc1cccc(Cn2c(=O)c(CCc3ccccc3)nc3cnc(N(C)C)nc32)c1", "max dye-equivalent concentration": "31 nM (active)"},
      {"smiles": "CCOC(=O)N1CCN(C(=O)c2ccc(S(=O)(=O)c3ccc(C)cc3)c(NC(C)=O)c2)CC1", "max dye-equivalent concentration": "inactive"},
      {"smiles": "CCOc1cc(-c2nc3cc(C)ccn3c2NCC2CCCO2)ccc1O", "note": "(stereo not given)", "max dye-equivalent concentration": "78 nM (active)"},
      {"smiles": "CCOC(=O)CSc1nnc(-c2ccncc2)o1", "max dye-equivalent concentration": "inactive"},
      {"smiles": "C[C@H](NC(=O)OC(C)(C)C)c1nnc(SCC(N)=O)o1", "max dye-equivalent concentration": "inactive"},
      {"smiles": "COC(=O)c1[nH]c2ccccc2c1NC(=O)CN1CCCc2ccccc21", "max dye-equivalent concentration": "inactive"},
      {"smiles": "CCC(c1nnnn1Cc1ccccc1)N(Cc1cc2cc(OC)ccc2[nH]c1=O)CC1CCCO1", "note": "(stereo not given)", "max dye-equivalent concentration": "32 nM (active)"},
      {"smiles": "Cc1c(NC(=O)C(C)OC(=O)c2cc3c4ccccc4n(C)c3s2)c(=O)n(-c2ccccc2)n1C", "note": "(stereo not given)", "max dye-equivalent concentration": "170 nM (active)"},
      {"smiles": "O=C(Nc1cnccn1)c1cccnc1", "max dye-equivalent concentration": "inactive"},
      {"smiles": "Cc1ccc(NC2=NC(c3ccccc3)n3c(nc(C)cc3=O)N2)cc1", "note": "(stereo not given)", "max dye-equivalent concentration": "inactive"},
      {"smiles": "CCOc1ccc(Nc2oc(Cc3ccccc3)nc2C#N)cc1", "max dye-equivalent concentration": "inactive"},
      {"smiles": "COc1ccc(-c2nc3cnc(OC)nc3n(Cc3ccc(F)cc3)c2=O)cc1", "max dye-equivalent concentration": "12 nM (active)"},
      {"smiles": "COc1ccc2c(c1)CCc1c(C(=O)N3CCc4ccccc4C3)noc1-2", "max dye-equivalent concentration": "inactive"},
      {"smiles": "COC(=O)c1cc(S(=O)(=O)NC2CCN(Cc3ccccc3)CC2)cn1C", "max dye-equivalent concentration": "inactive"},
      {"smiles": "O=C(O)c1ccc(C(=O)c2ccccc2C(=O)O)cc1C(=O)O", "max dye-equivalent concentration": "inactive"},
      {"smiles": "CCOC(=O)c1cc(C)sc1NC(=O)C1CCC1", "max dye-equivalent concentration": "inactive"},
      {"smiles": "CCOC(=O)c1c(NC(=O)c2cccs2)sc(C)c1C", "max dye-equivalent concentration": "180 nM (active)"},
      {"smiles": "CC(=O)N1CCN(c2ccc(NCc3ccc(C(C)C)cc3)cc2)CC1", "max dye-equivalent concentration": "inactive"},
      {"smiles": "O=C(Cc1cccs1)N1CCCC(c2nc(-c3ccc(S(=O)(=O)N4CCCC4)cc3)no2)C1", "note": "(stereo not given)", "max dye-equivalent concentration": "inactive"},
      {"smiles": "CCOC(=O)c1cc2n(c1C)-c1ccccc1C2=O", "max dye-equivalent concentration": "inactive"},
      {"smiles": "CCOC(=O)N1CCN(CC(=O)c2ccc3c(c2)CCN3)CC1", "max dye-equivalent concentration": "17 nM (active)"},
      {"smiles": "COc1cc(C2C(C(=O)c3ccc(C)o3)=C(O)C(=O)N2Cc2cccnc2)ccc1O", "note": "(stereo not given)", "max dye-equivalent concentration": "inactive"},
      {"smiles": "COc1ccc(-n2c(SCC(=O)Nc3ccc4c(c3)OCO4)nnc2C(C)N2CCCCC2)cc1", "note": "(stereo not given)", "max dye-equivalent concentration": "inactive"},
      {"smiles": "Cc1cc(=O)n2c3c(cccc13)CCC2", "max dye-equivalent concentration": "inactive"},
      {"smiles": "COc1cc2[nH]c(=S)n(CCN3CCCCC3C)c(=O)c2cc1OC", "note": "(stereo not given)", "max dye-equivalent concentration": "inactive"},
      {"smiles": "OCCN1CCN(CC/C=C2\\c3ccccc3Sc3ccc(C(F)(F)F)cc32)CC1", "max dye-equivalent concentration": "inactive"},
      {"smiles": "Cc1ccc(C(CC(=O)O)Nc2nc(N3CCCCC3)nc(N3CCCCC3)n2)cc1", "note": "(stereo not given)", "max dye-equivalent concentration": "inactive"},
      {"smiles": "COCCn1nnnc1C(c1ccccc1Cl)N1CCN(c2ccccc2OC)CC1", "note": "(stereo not given)", "max dye-equivalent concentration": "inactive"},
      {"smiles": "COc1cccc(N2CC(C(=O)Nc3c(C)cccc3C)CC2=O)c1", "note": "(stereo not given)", "max dye-equivalent concentration": "19 nM (active)"},
      {"smiles": "CC(C)(C)c1ccc(C(=O)CSc2ncn[nH]2)cc1", "max dye-equivalent concentration": "inactive"},
      {"smiles": "O=C(CSc1nnc2scc(-c3ccc(F)cc3)n12)NCc1ccco1", "max dye-equivalent concentration": "inactive"},
      {"smiles": "CCOc1ccccc1-n1c(SCC(=O)N2CCCC2)nnc1-c1ccoc1C", "max dye-equivalent concentration": "inactive"},
      {"smiles": "COc1ccccc1N1CCN(C(=O)CSc2nnc(-c3ccoc3C)o2)CC1", "max dye-equivalent concentration": "inactive"},
      {"smiles": "CCOc1ccc(CN(Cc2ccco2)C(c2cccs2)c2nnnn2C(C)(C)C)cc1", "note": "(stereo not given)", "max dye-equivalent concentration": "inactive"},
      {"smiles": "Cc1ccc(Oc2nc3ccccc3n3c(C)nnc23)cc1", "max dye-equivalent concentration": "inactive"},
      {"smiles": "COC(=O)c1ccc(NC(=O)CSc2nnc(-c3ccncc3)n2C)cc1", "max dye-equivalent concentration": "inactive"},
      {"smiles": "CCC(C(=O)NC1CCCC1)N(C(=O)c1snc(C(N)=O)c1N)c1ccc2c(c1)OCCO2", "note": "(stereo not given)", "max dye-equivalent concentration": "inactive"},
      {"smiles": "Cc1ccsc1C(C(=O)NC1CCCCC1)N(C(=O)Cc1cccs1)C1CC1", "note": "(stereo not given)", "max dye-equivalent concentration": "inactive"},
      {"smiles": "COc1ccc2nc(NC3=NCN(CC4CCCO4)CN3)nc(C)c2c1", "note": "(stereo not given)", "max dye-equivalent concentration": "82 nM (active)"},
      {"smiles": "COc1ccc(CCN(Cc2cc3cccc(C)c3[nH]c2=O)C(=O)N2CCCC2)cc1OC", "max dye-equivalent concentration": "inactive"},
      {"smiles": "Oc1ccc2nc(Cc3ccccc3)[nH]c2c1", "max dye-equivalent concentration": "inactive"},
      {"smiles": "CCOC(=O)c1c(C)[nH]c(C)c1C(=O)CSc1nc(N)cc(N)n1", "max dye-equivalent concentration": "inactive"},
      {"smiles": "COc1ccc(OC)c(C(=O)CSc2nnc(-c3cccs3)o2)c1", "max dye-equivalent concentration": "150 nM (active)"},
      {"smiles": "CCOC(=O)N1CCN(C(=O)CN(C2CCCCC2)S(C)(=O)=O)CC1", "max dye-equivalent concentration": "inactive"},
      {"smiles": "CCC(c1nnnn1C1CCCC1)N(Cc1cccs1)Cc1cc2cccc(C)c2[nH]c1=O", "note": "(stereo not given)", "max dye-equivalent concentration": "inactive"},
      {"smiles": "CCC(c1nnnn1Cc1ccco1)N(CCc1ccccc1)Cc1cc2ccc(OC)cc2[nH]c1=O", "note": "(stereo not given)", "max dye-equivalent concentration": "inactive"},
      {"smiles": "O=C(CCn1c(=S)[nH]c2ccccc2c1=O)NCCCN1CCCC1=O", "max dye-equivalent concentration": "inactive"},
      {"smiles": "COc1ccc(CNC(=O)c2cc3c(=O)n4ccccc4nc3n(CC3CCCO3)c2=N)cc1", "note": "(stereo not given)", "max dye-equivalent concentration": "290 nM (active)"},
      {"smiles": "Cc1c(O)c(Br)c(C)c(O)c1Br", "note": "(tested in a mixture with another compound)", "max dye-equivalent concentration": "inactive"},
      {"smiles": "CCOc1nc(OCC)nc(-n2cc(-c3ccccc3)nn2)n1", "max dye-equivalent concentration": "inactive"},
      {"smiles": "Cc1ccc(S(=O)(=O)NC(=O)NN2C[C@H]3CCC[C@@H]3C2)cc1", "max dye-equivalent concentration": "inactive"},
      {"smiles": "CCOC(=O)C1CCCCN1Cc1ccc(OC)c(OC)c1OC", "note": "(stereo not given)", "max dye-equivalent concentration": "inactive"},
      {"smiles": "CCOC(=O)COc1ccc(Cl)cc1C1NC(=O)NC(C)=C1C(C)=O", "note": "(stereo not given)", "max dye-equivalent concentration": "inactive"},
      {"smiles": "O=C(Nc1nsc(-c2ccccc2)n1)c1ccncc1", "max dye-equivalent concentration": "inactive"},
      {"smiles": "CC(=O)N(Cc1cccs1)C1CCOC(C)(C)C1", "note": "(stereo not given)", "max dye-equivalent concentration": "inactive"},
      {"smiles": "COc1cc([C@H]2c3cc4c(cc3[C@@H](O[C@@H]3O[C@H]5CO[C@@H](C)O[C@]5(O)C[C@H]3O)[C@@H]3COC(=O)[C@H]23)OCO4)cc(OC)c1O", "max dye-equivalent concentration": "inactive"},
      {"smiles": "C=CCn1c(N)c(S(=O)(=O)c2cccs2)c2nc3ccccc3nc21", "max dye-equivalent concentration": "5300 nM (active)"},
      {"smiles": "CCCc1cc(=O)n2[nH]c(SCc3ccccc3)nc2n1", "max dye-equivalent concentration": "inactive"},
      {"smiles": "O=c1[nH]nc(Cc2ccccn2)c2ccccc12", "max dye-equivalent concentration": "inactive"},
      {"smiles": "CC1CN(C2CCCCC2)c2nc3c(c(=O)n(C)c(=O)n3C)n2C1", "note": "(stereo not given)", "max dye-equivalent concentration": "inactive"},
      {"smiles": "O=c1c(-c2cc(F)cc(F)c2)nc2cnc(Oc3ccccc3)nc2n1C[C@H]1CCCO1", "max dye-equivalent concentration": "15 nM (active)"},
      {"smiles": "CCOC(=O)c1sc(NC(=O)CSc2nnc(-c3ccco3)o2)c(C(=O)OCC)c1C", "max dye-equivalent concentration": "inactive"},
      {"smiles": "CCOc1ccc2c(c1)cc(CN(C(=O)CC)C1CCCCC1)c1nnnn12", "max dye-equivalent concentration": "inactive"}
    ]}
  ]
}
